Screens as filed in PubChem.
Rows were chosen to be rich in hits. Some 31% of all compounds tested hit in one or more screens of this group.
CYP2C19 activ – human CYP2C19 activators, primary screen, biochemical, luminescence; recombinant CYP2C19, luciferin-H EGE luminescence; hits give high values; 0 = fully inhibited enzyme, 1 = untreated enzyme; activation factor at 5 µM; Cytochrome P450 2C19 (Homo sapiens), P33261; 96,000 tested, under 10 active; AID 1025, 2008;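 active means activation factor of at least 2 at 5 µM in the primary screen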
Target sequence (P33261 whole entry, looked up): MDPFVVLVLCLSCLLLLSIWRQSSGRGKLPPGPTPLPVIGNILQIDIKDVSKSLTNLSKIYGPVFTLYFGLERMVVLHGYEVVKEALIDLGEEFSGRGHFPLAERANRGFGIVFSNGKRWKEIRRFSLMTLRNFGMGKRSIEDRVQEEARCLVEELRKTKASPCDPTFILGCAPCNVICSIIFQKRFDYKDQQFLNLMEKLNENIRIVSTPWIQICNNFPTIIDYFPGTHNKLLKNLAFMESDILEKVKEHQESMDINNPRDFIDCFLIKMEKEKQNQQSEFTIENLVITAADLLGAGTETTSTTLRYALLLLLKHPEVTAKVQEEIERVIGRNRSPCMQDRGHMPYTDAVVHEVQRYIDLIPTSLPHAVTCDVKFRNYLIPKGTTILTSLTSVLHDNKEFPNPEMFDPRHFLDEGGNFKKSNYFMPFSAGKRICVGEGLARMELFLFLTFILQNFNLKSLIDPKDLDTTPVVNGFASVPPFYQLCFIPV
CYP2C9 inh – blockers of cytochrome P450 2C9 activity – biochemical, luminescence, ADME assay, primary screen; P11712; CYP2C9 Supersomes, luciferin-H conversion; inhibition, % at 5 µM; 96,000 tested, 20% active; AID 777, 2007;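 active means blocking of liver enzyme CYP2C9 beyond about 50% at 5 µM, limit read from the data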
CYP2C9 act – human CYP2C9 activators, primary screen, biochemical, luminescence; Cytochrome P450 2C9 (Homo sapiens), P11712; recombinant CYP2C9, luciferin-H conversion; hits give high values; factor 1 = untreated enzyme, 0 = blocked; activation factor at 5 µM; 96,000 tested, 1.4% active; AID 1024, 2008;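 active means activation factor of 2 or more for CYP2C9 at a 5 µM dose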
CYP2C19 inhib – blockers of cytochrome P450 2C19 activity – biochemical, luminescence, ADME assay, primary screen | inhibition, % at 5 µM | AID 778, 2007 | 96,000 tested, 21% active | P33261 | CYP2C19 Supersomes, luciferin-H EGE luminescence, 30 min;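 active means CYP2C19 inhibition above a set limit at 5 µM in the primary screen, cut at about 50% in these data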
Large screens that a line does not name were inactive.

CCN(CC(=O)NC)S(=O)(=O)c1ccc(C)cc1	none
Cc1ccccc1NC(=O)Cn1cnc2c(oc3ccccc32)c1=O	CYP2C9 inh 59.0, CYP2C19 inhib 63.8
CCC(C)(C)NC(=O)CN(C(=O)c1snc(C(N)=O)c1N)c1ccc2c(c1)OCCO2	CYP2C9 inh 63.7
CC(C)(C)c1cc(CCC(=O)N2CCNCC2)c(C(C)(C)C)cc1O	CYP2C9 inh 74
CCN1CCN(c2nc3c(c(=O)n(C)c(=O)n3C)n2CCSc2nccc(C)n2)CC1	none
O=C(O)C1CC=CCC1C(=O)Nc1ccccc1Cl (stereo not drawn)	none
O=C(O)CSc1nc2c(c(=O)[nH]1)CCCC2	none
COc1ccccc1N1CCN(C(CNC(=O)C2CCCCC2)c2cccnc2)CC1 (stereo not drawn)	none
N=c1c2c3c(sc2ncn1CCN1CCOCC1)CCCCC3	none
CNc1oc(-c2ccc(Cl)cc2)nc1P(=O)(c1ccccc1)c1ccccc1	CYP2C9 inh 64
COc1ccc(-n2c(-c3cccc(C)c3[N+](=O)[O-])n[nH]c2=S)cc1	none
COc1ccccc1NC(=O)CSc1nnnn1C	none
COC(=O)CSc1nc(C2CC2)cc(C(F)(F)F)c1C#N	CYP2C19 inhib 66
COc1ccc(CNc2nc3c(c(=O)n(Cc4ccc(F)cc4)c(=O)n3C)n2C)cc1	CYP2C9 inh 81, CYP2C19 inhib 91
COc1ccc(C2CC(c3ccccc3)=NN2c2ccc(/C=N/NC(=O)c3ccncc3)cc2)cc1 (stereo not drawn)	CYP2C9 inh 56
CCOC(=O)N1CCN(C(=O)c2ccc3nc(N4CCC(C)CC4)sc3c2)CC1	none
CCOc1ccc(C2C=C(c3ccccc3)Nc3nnnn32)cc1 (stereo not drawn)	CYP2C9 inh 62, CYP2C19 inhib 64
Nn1c(SCC(=O)Nc2ccc3c(c2)OCCO3)nnc1-c1ccccn1	none
CN1CCN(CC(=O)N(C)c2nc(-c3ccccc3)cs2)CC1	none
N#CC1=C(N)C(C#N)(C#N)[C@H](c2ccncc2)[C@H]2CC3(CC=C12)OCCO3	CYP2C9 inh 71, CYP2C19 inhib 51
COc1cccc(C2CC(c3ccccc3)n3ncnc3N2)c1 (stereo not drawn)	CYP2C19 inhib 51
COc1cccc(Cn2c(Oc3ccccc3)nc3c2c(=O)n(C)c(=O)n3C)c1	CYP2C9 inh 84.9
O=C(NCC(=O)N(Cc1ccco1)C(C(=O)NC1CCCC1)c1cccnc1)c1cccs1 (stereo not drawn)	CYP2C9 inh 86.3
Cc1cc(C)n2c(SCC(=O)N3CCN(S(=O)(=O)c4ccc(Cl)cc4)CC3)nnc2n1	none
Clc1ccc(OCCn2c(-c3ccco3)nc3ccccc32)cc1	CYP2C9 inh 56, CYP2C19 inhib 59
CC1(C)SC(=S)N(Cc2ccc3c(c2)OCO3)C1N(O)C(=O)NC1CCCCC1 (stereo not drawn)	CYP2C9 inh 71.8
O=C(OCC(=O)N1CCc2ccccc21)c1cccnc1	CYP2C19 inhib 77
Cc1nc2ccccc2nc1N1CCCCC1	none
COc1ccc(C(=O)NC(=S)NC(C)(C)C)cc1Br	none
CCOC(=O)NC(NCc1ccccc1Cl)(C(F)(F)F)C(F)(F)F	CYP2C19 inhib 58.0
S=C(Nc1ccccc1)N1N=CCC1c1ccccc1 (stereo not drawn)	CYP2C19 inhib 66.5
CS(=O)(=O)Nc1ccc(C(=O)N2CCCCC2)cc1	none
CCn1nc(C(=O)N[C@@H](CCSC)c2nc3ccccc3[nH]2)c2ccccc2c1=O	CYP2C9 inh 96.2, CYP2C19 inhib 63.6
COc1ccc(NC(=O)CSc2nnc(Cc3ccccc3)o2)c(OC)c1	CYP2C19 inhib 71
COC(=O)COC(=O)c1ccc(Oc2nc(OC)nc(N(C)C)n2)cc1	none
O=C(O)Cn1cc(C(=O)c2cccs2)c2ccccc21	none
Cc1cc(C)cc(CC(Cc2nc3ccccc3[nH]2)c2nc3ccccc3[nH]2)c1 (stereo not drawn)	CYP2C9 inh 77, CYP2C19 inhib 97
NC(=O)c1nn(-c2ccccc2)c(=O)cc1O	none
Cc1oc(-c2ccccc2)cc1C(=O)Nc1ccc(N(C)C)cc1	none
c1ccc(-c2nn3nnnc3c3ccccc23)cc1	CYP2C19 inhib 52
CN1CCN(C(=O)CCC(=O)c2ccc(F)cc2)CC1	none
CCC(C(=O)N1CCN(S(C)(=O)=O)CC1)c1ccccc1 (stereo not drawn)	CYP2C19 inhib 83
CCOC(=O)C1C(=O)NC(c2ccccc2)=NC1c1ccc(F)cc1 (stereo not drawn)	CYP2C19 inhib 58
O=S(=O)(N/N=C\C=C\c1ccccc1)c1ccc(Cl)cc1	CYP2C9 inh 96
Clc1ccc(-c2nc3cnccn3c2NC2CCCC2)cc1	CYP2C9 inh 89, CYP2C19 inhib 76
CCC1(C)Cc2ccccc2-c2c1c(=O)n(Cc1ccccc1)c1nnnn21 (stereo not drawn)	none
